A short description of assay [1]: compounds binding Alexa647 anti-His antibody – biochemical, small-molecule microarray, 635 nm fluorescence, artefact control for SMM control protein annotation, primary screen (AID 1128).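 Note: score merges feature fluorescence with signal-to-noise for each printed compound spot.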 The following applies: higher = more signal.
Assay [2] concerns Human papillomavirus type 1a E7 protein (residues 1-88). In words: HPV1a E7 small-molecule binders, primary screen, biochemical, small-molecule microarray, residues 1-88, 635 nm (AID 1129). The following applies: small-molecule microarray binding, fluorescence 635 nm; higher = more signal.
For assay [3], the target named is Focal adhesion kinase 1 (Homo sapiens) (UniProt Q05397). In words: PTK2 protein binding on printed compound slides – biochemical, small-molecule microarray, 635/667 nm fluorescence, BSA, DTT, primary screen (AID 1130).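 Note: composite of spot emission at 667 nm and signal to noise over triplicate slides.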 The following applies: 635 nm fluorescence, higher = more signal.
Assay [4] deals with Fibrinogen (Alexa647-labelled). Put plainly: Alexa647-fibrinogen binding to printed small molecules – biochemical, small-molecule microarray, 635/667 nm fluorescence, artefact control for SMM control-protein annotation, profiling panel (AID 1131).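 Note: z-score merges 667 nm fluorescence with per-spot signal-to-noise over triplicate slides.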 The settings on record: fibrinogen-A647 binding fluorescence, higher = more signal.
Assay [5] concerns the target Follistatin (Homo sapiens) (UniProt P19883). Put plainly: FST protein binding to printed compounds – biochemical, small-molecule microarray, 635/667 nm fluorescence, primary screen (AID 1132). The following applies: 635 nm fluorescence, higher = more signal.
The target of assay [6] is Fibroblast growth factor 2 (Homo sapiens) (UniProt P09038). Put plainly: basic fibroblast growth factor binding to printed compounds – biochemical, small-molecule microarray, 635/667 nm fluorescence, primary screen (AID 1133). The following applies: FGF2, fluorescence 635/667, higher = more signal.
The nature of assay [7]: JC-1 mitochondrial potential readout, lung cancer cells – cell-based, A549, JC-1 fluorescence, basal, 24 h, 100 nL, profiling panel (AID 1138).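 Note: A549 lung adenocarcinoma cells under basal conditions with no added stimulus; test concentration not given here.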 The following applies: higher = more signal.
A further assay concerns Lefty1. In words: Lefty1 protein binding to printed compounds – biochemical, small-molecule microarray, 635/667 nm fluorescence, primary screen (AID 1139). The following applies: fluorescence 635/667, higher = more signal.
For assay [8], the system named is wheat germ agglutinin (Triticum aestivum), Alexa647-labelled. Put plainly: Alexa647-WGA lectin binding to printed small molecules – biochemical, small-molecule microarray, 635/667 nm fluorescence, artefact control for SMM control-protein annotation, profiling panel (AID 1140).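 Note: score merges 667 nm feature emission with signal to noise over triplicate slides.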 The settings on record: WGA-A647 binding, 635 nm fluorescence, higher = more signal.
The target in assay [9] is Luciferin 4-monooxygenase (Photinus pyralis) (UniProt P08659). In words: inhibition of purified Photinus pyralis luciferase – biochemical, luminescence, purified enzyme, 2006 set, primary screen (AID 1141).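 Note: cell-free assay with purified firefly luciferase at 100 ng per well in PBS; test concentration not given here.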 The following applies: purified firefly luciferase, SteadyGlo luminescence, 30 min; higher = more signal, called active from +8 up or from −8 down.
For assay [10], the system named is Wnt5a (protein binding on small-molecule microarray). In words: small molecules binding Wnt5a protein – biophysical, small-molecule microarray, 635/667 nm fluorescence, primary screen (AID 1142).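 Note: fluorescence read at 667 nm with signal to noise per printed feature.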 The settings on record: 635 nm fluorescence, higher = more signal.
The nature of assay [11]: ATP-based viability of Huh7 replicon cells – cell-based, CellTiter-Glo luminescence, basal, 48 h, cytotoxicity control for HCV replication inhibitor project, primary screen (AID 1143).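 Note: Huh7 hepatoma cells carrying a hepatitis C replication reporter with no stimulus; test concentration not given here.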 The following applies: higher = more signal, called active from +8 up or from −8 down. (Replicon systems follow genome replication, usually without infectious particles.)
Assay [12] can be described thus: Pseudomonas biofilm growth suppression – PAO1 strain, BacTiter-Glo luminescence, LB-PBS, primary screen (AID 1144). The settings on record: P. aeruginosa PAO1 biofilm, 12 h, higher = more signal.
Assay [13] is described as follows: basal CRE-LacZ reporter activity in PC12 – cell-based, unstimulated, primary screen (AID 1145). The settings on record: no forskolin, luminescence, 4.5 h, higher = more signal, called active from +8 up or from −8 down.
Assay [14] in a line: forskolin-driven CRE-LacZ activity in PC12 – cell-based, CRE-LacZ reporter, forskolin-stimulated, primary screen (AID 1146).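 Note: PC12 cells with 6xCRE LacZ reporter stimulated by forskolin 10 µM; beta-galactosidase reporter signal reflecting CREB driven transcription.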 The settings on record: luminescence, 4.5 h, higher = more signal, called active from +8 up or from −8 down.
Assay [15] has as its target Streptavidin (Streptomyces avidinii) (UniProt P22629). Put plainly: compounds binding control protein streptavidin – biophysical, small-molecule microarray, 635/667 nm fluorescence, artefact control for SMM compound annotation, primary screen (AID 1147).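 Note: signal reflects streptavidin binding to arrayed compounds as a control protein.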 The settings on record: higher = more signal.
A short description of assay [16]: probe aInhba binding on compound microarray – biochemical, small-molecule microarray, 635/667 nm fluorescence, primary screen (AID 1148).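 Note: score merges 667nm spot fluorescence with signal-to-noise for antibody binding to printed compounds.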 The settings on record: higher = more signal.
In assay [17] the target is Torsin-1A (Homo sapiens) (UniProt O14656). Put plainly: TOR1A wild-type binding on microarray – cell lysate, small-molecule microarray, lysate, 635/667 nm, primary screen (AID 1149). The following applies: COS7 hTOR1A-WT lysate, 635 nm fluorescence, higher = more signal.
The target is the same in assay [18]. Put plainly: torsin A mutant lysate binding on microarrays – cell lysate, small-molecule microarray, COS7 lysate, 635/667 nm fluorescence, primary screen (AID 1150).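 Note: score pools 667 nm emission and signal to noise measuring lysate protein binding.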 The settings on record: COS7 hTOR1A mutant lysate, 635 nm fluorescence, higher = more signal.
Assay [19] deals with Sonic hedgehog protein (Shh). Put plainly: Sonic hedgehog microarray binding compounds – biochemical, small-molecule microarray, 635/667 nm fluorescence, primary screen (AID 1151).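 Note: Shh protein binding to compounds spotted on small-molecule microarray slides; score combines spot fluorescence intensity with signal-to-noise across triplicate slides.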 The following applies: 635 nm fluorescence, higher = more signal.

Calls of active or inactive are those of the source. Unless noted, the rule behind the calls is not given here.

Focal adhesion kinase 1 (Homo sapiens), sequence (Q05397 whole entry, looked up): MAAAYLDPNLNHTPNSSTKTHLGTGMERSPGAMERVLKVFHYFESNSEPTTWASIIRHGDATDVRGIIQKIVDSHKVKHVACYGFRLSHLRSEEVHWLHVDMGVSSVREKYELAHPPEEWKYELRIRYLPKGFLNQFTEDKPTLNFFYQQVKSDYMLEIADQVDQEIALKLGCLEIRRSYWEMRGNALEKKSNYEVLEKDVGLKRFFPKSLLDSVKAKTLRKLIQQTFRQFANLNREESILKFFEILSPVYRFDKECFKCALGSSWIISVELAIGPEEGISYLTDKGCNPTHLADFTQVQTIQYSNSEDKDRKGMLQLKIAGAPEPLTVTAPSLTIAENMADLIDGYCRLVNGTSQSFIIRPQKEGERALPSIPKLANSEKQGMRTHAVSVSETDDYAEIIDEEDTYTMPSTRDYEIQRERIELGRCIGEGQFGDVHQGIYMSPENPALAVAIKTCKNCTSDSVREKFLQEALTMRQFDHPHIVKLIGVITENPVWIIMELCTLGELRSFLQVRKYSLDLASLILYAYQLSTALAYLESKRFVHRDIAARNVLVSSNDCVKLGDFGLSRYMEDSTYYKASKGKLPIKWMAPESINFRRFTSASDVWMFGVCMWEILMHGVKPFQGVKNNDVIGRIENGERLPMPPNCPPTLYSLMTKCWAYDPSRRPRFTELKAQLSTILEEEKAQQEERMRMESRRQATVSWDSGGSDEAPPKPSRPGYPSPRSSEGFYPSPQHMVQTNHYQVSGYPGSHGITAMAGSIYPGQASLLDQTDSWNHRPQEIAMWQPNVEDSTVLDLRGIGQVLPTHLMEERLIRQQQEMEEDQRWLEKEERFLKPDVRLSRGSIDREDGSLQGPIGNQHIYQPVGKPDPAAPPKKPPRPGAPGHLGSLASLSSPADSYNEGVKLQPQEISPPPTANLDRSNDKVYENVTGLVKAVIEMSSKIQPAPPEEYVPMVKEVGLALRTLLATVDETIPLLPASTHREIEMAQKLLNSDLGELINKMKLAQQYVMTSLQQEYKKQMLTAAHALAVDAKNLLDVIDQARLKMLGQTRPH
Streptavidin (Streptomyces avidinii), sequence (P22629 whole entry, looked up): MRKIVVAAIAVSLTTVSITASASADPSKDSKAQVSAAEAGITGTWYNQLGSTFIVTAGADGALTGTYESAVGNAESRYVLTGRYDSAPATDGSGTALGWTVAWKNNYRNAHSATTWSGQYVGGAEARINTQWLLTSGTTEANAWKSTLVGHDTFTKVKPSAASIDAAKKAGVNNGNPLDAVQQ
Follistatin (Homo sapiens), sequence (P19883 whole entry, looked up): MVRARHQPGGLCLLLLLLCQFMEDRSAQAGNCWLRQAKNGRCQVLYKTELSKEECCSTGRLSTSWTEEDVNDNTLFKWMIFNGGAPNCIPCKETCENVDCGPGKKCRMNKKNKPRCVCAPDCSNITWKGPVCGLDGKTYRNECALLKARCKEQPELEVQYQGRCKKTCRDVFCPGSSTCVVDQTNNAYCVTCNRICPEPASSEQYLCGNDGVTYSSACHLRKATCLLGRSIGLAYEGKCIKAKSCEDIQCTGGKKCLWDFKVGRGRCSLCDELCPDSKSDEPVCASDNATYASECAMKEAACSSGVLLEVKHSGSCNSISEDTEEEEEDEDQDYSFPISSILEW
Torsin-1A (Homo sapiens), sequence (O14656 whole entry, looked up): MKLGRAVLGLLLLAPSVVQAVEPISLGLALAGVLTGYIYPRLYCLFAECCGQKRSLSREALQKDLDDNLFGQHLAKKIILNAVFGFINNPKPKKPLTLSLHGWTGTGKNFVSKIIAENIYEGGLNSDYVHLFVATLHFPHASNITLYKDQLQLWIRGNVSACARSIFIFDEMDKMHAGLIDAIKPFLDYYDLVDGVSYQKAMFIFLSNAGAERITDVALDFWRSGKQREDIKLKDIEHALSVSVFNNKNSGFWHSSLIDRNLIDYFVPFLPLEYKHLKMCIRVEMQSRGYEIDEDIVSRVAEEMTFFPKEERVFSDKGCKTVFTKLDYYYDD
Fibroblast growth factor 2 (Homo sapiens), sequence (P09038 whole entry, looked up): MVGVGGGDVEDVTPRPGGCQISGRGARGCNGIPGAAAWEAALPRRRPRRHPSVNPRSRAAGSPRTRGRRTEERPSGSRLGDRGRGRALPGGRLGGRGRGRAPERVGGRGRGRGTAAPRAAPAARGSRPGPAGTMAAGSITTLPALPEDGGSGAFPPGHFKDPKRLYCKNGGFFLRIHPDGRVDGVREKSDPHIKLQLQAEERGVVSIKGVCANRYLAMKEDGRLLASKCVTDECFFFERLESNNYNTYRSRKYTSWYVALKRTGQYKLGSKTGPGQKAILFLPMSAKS
Luciferin 4-monooxygenase (Photinus pyralis), sequence (P08659 whole entry, looked up): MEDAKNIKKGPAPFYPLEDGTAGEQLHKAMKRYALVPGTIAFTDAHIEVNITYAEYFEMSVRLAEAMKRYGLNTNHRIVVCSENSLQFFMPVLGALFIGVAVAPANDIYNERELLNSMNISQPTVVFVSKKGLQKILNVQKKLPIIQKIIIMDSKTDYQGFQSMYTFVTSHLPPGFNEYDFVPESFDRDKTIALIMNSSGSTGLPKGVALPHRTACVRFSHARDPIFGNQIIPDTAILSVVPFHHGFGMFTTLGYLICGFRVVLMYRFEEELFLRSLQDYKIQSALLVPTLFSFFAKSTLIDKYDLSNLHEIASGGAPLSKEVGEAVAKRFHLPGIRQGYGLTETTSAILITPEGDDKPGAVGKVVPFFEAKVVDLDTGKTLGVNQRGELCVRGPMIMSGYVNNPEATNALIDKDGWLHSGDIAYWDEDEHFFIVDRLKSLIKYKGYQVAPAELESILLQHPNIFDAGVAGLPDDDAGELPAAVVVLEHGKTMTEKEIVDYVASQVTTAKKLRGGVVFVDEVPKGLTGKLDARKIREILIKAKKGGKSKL

On to `C[C@]1(C(=O)NC2CC2)c2ccccc2C(=O)N(Cc2ccc(OC(F)(F)F)cc2)[C@H]1c1ccc(CO)cc1`, for which the composite z-score was -0.725 in assay [1]; 0.722 in [2]; 0.576 in assay [3]; -0.796 in assay [4]; -0.239 in [5]; 0.0672 in assay [6]. Besides, the composite z-score with Lefty1 is -0.858; in assay [8], -1.5; in assay [10], -0.0135; in assay [15], -0.825; in assay [16], 0.152; with Torsin-1A (Homo sapiens) [17] it was 0.398. Besides, the composite z-score was 0.398 in the assay with Torsin-1A (Homo sapiens) [18] and -0.379 in assay [19]. In addition, the z-score in [7] is 1; in assay [9], 0.371 (inactive); in assay [11], -0.0474 (inactive); in assay [12] it was 0.244 (inactive); in [13] it was 1.64 (inactive); in assay [14], -0.103 (inactive).

For the compound `CC=CC(O)C1C=CC2C(=O)N(c3ccccc3)C(=O)C2N1Nc1ccccc1` (stereo not given), the composite z-score in assay [1] was found to be 2.25; in assay [2], 1.25; in [3], 0.981; in assay [4], 0.915; in assay [5], 1.2; in [6] it was 0.915. For the same compound, the composite z-score in the assay with Lefty1 was 0.493; in assay [8], 1.15; in assay [10], 0.859; in assay [15] it was 1; in assay [16] it was 0.337; with Torsin-1A (Homo sapiens) [17] it was 0.358. Moreover, the composite z-score was found to be 0.285 in the assay with Torsin-1A (Homo sapiens) [18] and 0.0322 in assay [19]. Also, the z-score in assay [7] is 0.714; in assay [9] it was -2.22 (inactive); in [11], 0.973 (inactive); in assay [12], -1.33 (inactive); in assay [13] it was 0.0501 (inactive); in assay [14] it was -0.741 (inactive).

As for `C[C@@H]1ON(c2ccc(C(=O)OC(C)(C)C)cc2)[C@H](c2ccc(Br)cc2)[C@H]1C(=O)N1C(=O)OC[C@H]1Cc1ccccc1`, the composite z-score in [1] is 0.405; in assay [2], 1.05; in [3], -0.204; in assay [4], 0.97; in assay [5], 0.7; in assay [6], 0.734. The composite z-score in the assay with Lefty1 was 0.822; in assay [8], 0.377; in assay [10], 0.232; in assay [15] it was 1.03; in assay [16] it was 0.0301; in the assay with Torsin-1A (Homo sapiens) [17], 0.673. Moreover, the figures for the composite z-score (with Torsin-1A (Homo sapiens) [18]; in assay [19]) were 0.644 and 0.991, respectively. Besides, the z-score in assay [7] is 1.59; in [9], -0.874 (inactive); in assay [11], -1.09 (inactive); in assay [12], 1 (inactive); in [13] it was 2.04 (inactive); in [14] it was 0.289 (inactive).

`O=C(O)[C@H](Cc1ccccc1)n1cc(-c2ccccn2)nn1`: the composite z-score is 0.908 in [1]; 0.585 in [2]; 0.19 in [3]; 0.919 in assay [4]; 0.676 in assay [5]; 0.0069 in assay [6]. Also, the composite z-score with Lefty1 is 0.5; in assay [8], 0.425; in [10] it was 0.0676; in [15], 0.303; in assay [16] it was -0.0645; with Torsin-1A (Homo sapiens) [17] it was 0.307. Moreover, the composite z-score is 0.407 in the assay with Torsin-1A (Homo sapiens) [18] and 0.506 in assay [19]. For the same compound, the z-score in assay [7] was -0.47; in assay [9], 1.01 (inactive); in assay [11], -0.437 (inactive); in assay [12], -0.0406 (inactive); in assay [13], 0.688 (inactive); in assay [14], -0.377 (inactive).

For the compound `CC(C)C(CO)N1C(=O)[C@]2(C)C3C(=O)OCCC/C=C\[C@H]3OC23C=CCN(c2ccc(Cl)cc2)C(=O)[C@@H]13` (stereo not given in full), the composite z-score in assay [1] was -0.0262; in assay [2], -0.456; in assay [3], 0.118; in assay [4] it was -0.809; in [5], -0.223; in [6] it was -0.815. For the same compound, the composite z-score with Lefty1 was 0.211; in assay [8] it was -0.367; in assay [10] it was -0.269; in assay [15], -0.476; in assay [16], -0.128; with Torsin-1A (Homo sapiens) [17] it was -1.47. For the same compound, the results for the composite z-score (with Torsin-1A (Homo sapiens) [18]; in assay [19]) were -0.856 and 0.279, respectively. The z-score in assay [7] was 0.612; in [9], -0.657 (inactive); in assay [11] it was -0.199 (inactive); in assay [12], 1.25 (inactive); in assay [13], -0.358 (inactive); in assay [14], 1.11 (inactive).
